# Laboratory results reported in PubChem BioAssay.
# The source made the active and inactive calls. Rule as the data show it: active = fold change permeability below about 0.7 or above about 1.3; inactive = in between.
# Test: compounds altering in vitro BBB leakiness – cell-based, FITC-avidin fluorescence, HTS, primary screen (AID 1963498); also: test concentration not given here
# Settings: brain endothelial barrier, actives lie on both sides
row,Structure (SMILES),fold change permeability
1,COC(=O)c1c(C)[nH]c(C)c1C(=O)c1ccccc1Cc1ccccc1,1.2 (inactive)
2,O=C1NC(=O)/C(=C/c2ccc(-c3ccc(F)cc3O)o2)S1,1 (inactive)
3,CC(C)c1cc(/C=C(\C#N)C(=O)NCCCc2ccccc2)cc(C(C)C)c1O,0.8 (inactive)
4,O=C1Cc2cc(CCN3CCN(c4nsc5ccccc45)CC3)c(Cl)cc2N1,0.9 (inactive)
5,CCN(CC)CCOC(=O)c1cc(Cl)c(N)cc1OC,1.1 (inactive)
6,O=c1cc(-c2cccc3c2Sc2ccccc2S3)oc(N2CCOCC2)c1,1 (inactive)
7,Cc1cc(C(C)(C)C)cc(C)c1CC1=NCCN1,2 (active)
8,CN1CCN(C2=Nc3cc(Cl)ccc3Nc3ccccc32)CC1,1.2 (inactive)
9,NS(=O)(=O)c1cc2c(cc1Cl)NC=NS2(=O)=O,0.9 (inactive)
10,CC(C)c1ccc2oc3nc(N)c(C(=O)O)cc3c(=O)c2c1,1 (inactive)
11,O=C(O)CN(CCOCCOCCN(CC(=O)O)CC(=O)O)CC(=O)O,0.8 (inactive)
12,CCN1/C(=C/C(C)=O)Sc2ccc(O)cc21,1.1 (inactive)
13,OC(CCN1CCCCC1)(c1ccccc1)C1CC2C=CC1C2 (stereo not given),1.1 (inactive)
14,CC(C)C(=O)c1c(C(C)C)nn2ccccc12,1.3 (active)
15,COC(=O)[C@@H](N)Cc1ccc(O)c(O)c1,1 (inactive)
16,Clc1cccc(Cl)c1CSc1nnc(-c2cnccn2)s1,1.2 (inactive)
17,NCCCC(N)(C(=O)O)C(F)F (stereo not given),0.8 (inactive)
18,O=C(/C=C/c1ccc(O)cc1)c1ccc(O)cc1O,1.2 (inactive)
19,NCCCC(=O)O,0.8 (inactive)
20,Nc1nc(Nc2ccccc2)nc2c1ncn2[C@@H]1O[C@H](CO)[C@@H](O)[C@H]1O,0.8 (inactive)
